The source of these data is article PMC5540273 (PLoS ONE, 2017).

Conditions in all cases: concentration: 1 μM, replicates: in singlicate; n = 1
Test [1] relates to T1, PYK2.
T1 construct: gene PTK2B

The test system of test [2] is QSK.
For test [3], the system named is RAF1.
For test [4], the system named is RET.
In test [5] the test system is RIOK1.
Test [6] concerns RIOK2.
The test system of test [7] is RIOK3.
The test system of test [8] is RIPK1.
The test system of test [9] is RIPK2.
In test [10] the test system is RIPK4.
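Also: KINOMEscan kinase panel screen.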

With `Cc1cccc(-c2nc(Nc3ccc4ncsc4c3)c3ccccc3n2)n1` [GW867588], the “%Inh” value in test [1] is listed as 0%; in [2], 11%; in test [3], 0%; in test [4], 0%; in test [5] it was 20%; in [6], 31%. For the same compound, the “%Inh” value is recorded as 0% in test [7], 0% in test [8], 5% in [9] and 13% in test [10].
As to `Nc1nc(-c2ccc3c(N)n[nH]c3c2)cc(N2CCCC2)n1` [GSK2227430], the “%Inh” value was 20% in test [1]; 0% in test [2]; 0% in test [3]; 0% in [4]; 48% in test [5]; 2% in test [6]. Further, the “%Inh” value worked out at 56% in test [7], 0% in test [8], 0% in test [9] and 11% in [10].
With `CCCCCc1nc2c(N)ncnc2n1CCCCC` [SKF-97255], the “%Inh” value in test [1] came out at 21%; in [2], 7%; in test [3], 11%; in test [4] it was 0%; in test [5], 0%; in test [6] it was 0%. Moreover, the “%Inh” value is listed as 0% in test [7], 0% in test [8], 22% in test [9] and 7% in test [10].
As for `COc1ccc(Nc2nccc(N3CCC(NC(=O)Nc4cccc(C(C)=O)c4)C3)n2)cc1` (centres unmarked) [GSK1379731], the “%Inh” value in [1] is listed as 0%; in [2], 0%; in test [3], 0%; in test [4] it was 0%; in [5] it was 42%; in [6], 0%. The “%Inh” value was found to be 24% in test [7], 0% in test [8], 39% in test [9] and 0% in [10].
As for `Cl.Nc1ncnc2occ(-c3ccc(NC(=O)Nc4cc(C(F)(F)F)ccc4F)cc3)c12` [SB-707548], the “%Inh” value in [1] is recorded as 19%; in test [2] it was 0%; in test [3], 78%; in test [4], 100%; in [5] it was 0%; in test [6], 0%. Besides, the “%Inh” value is listed as 22% in test [7], 96% in test [8], 42% in test [9] and 2% in test [10].
